Results published in the supplement of paper PMC10849652.
The full data set covers some 8,800 targets. This sample favours those with a hit. About 0.5% of all pairs of compound and target were hits.

Tests used:
Experiment in all cases: log2 fold change, soluble protein after heating vs DMSO (PISA); higher = thermal stabilisation; K562 lysate, 10 uM; active = over 0.2 and 3.5 SD of the protein, either way, in both replicates (recomputed)
erlotinib = compound: C#Cc1cccc(Nc2ncnc3cc(OCCOC)c(OCCOC)cc23)c1 [erlotinib]
How it was run: (§1)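 Following dounce homogenisation of K562 pellets in PBS pH 7.4 with 1 mM MgCl2, crude extract at 1 mg/mL protein was incubated for 30 min with 10 μM compound. Aliquots were then heated for 3 min over 48°C-58°C and pooled, NP-40 was added to 0.5% at 4°C, and soluble protein was recovered as the supernatant at 21,000xg for 90 min. Channel-sum-equalised TMTpro 16plex LC-MS/MS quantified this protein. Each value, from duplicates, is a log-two fold change in thermal stability relative to solvent controls.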

[1] = compound: C/C(=N\NC(=O)C1=CC(=CC=C1)S(=O)(=O)N2CCOCC2)/C3=C(C=CC(=C3)Cl)O
How it was run: as §1

[2] = compound: C1=CC(=CC=C1C2=NC3=C(N2)C=C(C=C3)C(=O)N)OC4=CC=C(C=C4)Cl
How it was run: as §1

[3] = compound: C1=CC2=C(C=CC(=C2)/C=C\3/C(=O)NC(=NCC4=CC=CS4)S3)N=C1
How it was run: as §1

[4] = compound: C1=CC2=NC=CN=C2C=C1/C=C/3\C(=O)NC(=O)S3
How it was run: as §1

[5] = compound: C1=CC=C(C=C1)C2=NC(=C(N2)C3=CC=NC=C3)C4=CC(=C(C=C4)Cl)O
How it was run: as §1

[6] = compound: C1=CC=C2C(=C1)C3=NNC4=CC=CC(=C43)C2=O
How it was run: as §1

[7] = compound: C1CCN(C1)C(=O)NC2=CC=CC(=C2)NC3=NC=C(C(=N3)NCCC4=CN=CN4)Br
How it was run: as §1

[8] = compound: C1CN(CCC1(CC2=CC=C(C=C2)Cl)N)C3=NC=NC4=C3C=CN4
How it was run: as §1

IRAK-1-4 Inhibitor I = compound: C1COCCN1CCN2C3=CC=CC=C3N=C2NC(=O)C4=CC(=CC=C4)[N+](=O)[O-] [IRAK-1-4 Inhibitor I]
How it was run: as §1

Measured: log2 fold change

MYOM1 (UniProt P52179)
active: IRAK-1-4 Inhibitor I 0.503
inactive: erlotinib -0.015 | [1] 0.033 | [2] -0.062 | [3] -0.228 | [4] -0.076 | [5] -0.009 | [6] 0.098 | [7] -0.023 | [8] 0.142

NDUFAF5 (UniProt Q5TEU4)
Sequence of UniProt Q5TEU4 (Q5TEU4 whole entry, looked up): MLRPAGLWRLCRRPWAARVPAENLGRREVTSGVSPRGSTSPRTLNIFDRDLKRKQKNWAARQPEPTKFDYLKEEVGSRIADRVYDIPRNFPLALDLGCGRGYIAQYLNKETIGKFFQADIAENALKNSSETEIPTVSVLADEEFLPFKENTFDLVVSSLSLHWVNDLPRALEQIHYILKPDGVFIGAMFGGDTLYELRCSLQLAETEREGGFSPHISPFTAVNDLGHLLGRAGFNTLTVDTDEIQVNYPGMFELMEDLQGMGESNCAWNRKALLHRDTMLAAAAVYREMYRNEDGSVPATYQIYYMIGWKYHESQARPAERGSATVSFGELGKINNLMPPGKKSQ
inactive: erlotinib -0.001 | [1] 0.027 | [2] 0.016 | [3] 0.021 | [4] -0.022 | [5] 0.009 | [6] 0.11 | [7] 0.193 | [8] -0.056 | IRAK-1-4 Inhibitor I 0.07

NCK1 (UniProt P16333)
inactive: erlotinib 0.02 | [1] 0.036 | [2] 0.04 | [3] -0.007 | [4] -0.01 | [5] -0.009 | [6] -0.072 | [7] -0.024 | [8] 0.049 | IRAK-1-4 Inhibitor I 0.002

MTA3 (UniProt Q9BTC8)
Sequence of UniProt Q9BTC8 (Q9BTC8 whole entry, looked up): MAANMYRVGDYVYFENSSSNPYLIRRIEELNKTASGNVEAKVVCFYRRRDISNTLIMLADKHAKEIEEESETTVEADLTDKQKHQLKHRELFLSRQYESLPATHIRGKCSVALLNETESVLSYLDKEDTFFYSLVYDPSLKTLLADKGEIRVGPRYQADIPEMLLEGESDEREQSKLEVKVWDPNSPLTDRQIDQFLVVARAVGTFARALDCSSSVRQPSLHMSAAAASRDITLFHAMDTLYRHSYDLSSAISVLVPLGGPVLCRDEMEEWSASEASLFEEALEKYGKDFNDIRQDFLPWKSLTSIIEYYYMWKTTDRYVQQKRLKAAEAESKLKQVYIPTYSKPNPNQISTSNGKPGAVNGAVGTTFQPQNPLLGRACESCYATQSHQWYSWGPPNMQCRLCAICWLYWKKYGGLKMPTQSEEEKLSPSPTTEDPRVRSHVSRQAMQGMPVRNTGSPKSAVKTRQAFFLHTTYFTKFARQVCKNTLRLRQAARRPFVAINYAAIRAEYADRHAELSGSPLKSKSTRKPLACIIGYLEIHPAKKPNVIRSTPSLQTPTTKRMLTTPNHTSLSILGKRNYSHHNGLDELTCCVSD
inactive: erlotinib 0.025 | [1] -0.051 | [2] 0.02 | [3] -0.022 | [4] -0.078 | [5] -0.046 | [6] 0 | [7] 0.004 | [8] 0.025 | IRAK-1-4 Inhibitor I 0.012

PARP14 (UniProt Q460N5)
inactive: erlotinib 0.06 | [1] -0.037 | [2] 0.012 | [3] -0.032 | [4] 0.081 | [5] 0.005 | [6] -0.166 | [7] -0.025 | [8] 0.062 | IRAK-1-4 Inhibitor I -0.095

PAN2 isoform 2 (UniProt Q504Q3)
inactive: erlotinib 0 | [1] -0.007 | [2] -0.015 | [3] -0.005 | [4] 0.052 | [5] 0.03 | [6] 0 | [7] -0.017 | [8] -0.031 | IRAK-1-4 Inhibitor I 0.006

OSBPL3 isoform 2 (UniProt Q9H4L5)
inactive: erlotinib 0.292 | [1] 0.206 | [2] 0.038 | [3] 0.079 | [4] -0.04 | [5] 0.189 | [6] 0.135 | [7] -0.001 | [8] -0.018 | IRAK-1-4 Inhibitor I -0.183

NAT1 (UniProt P18440)
Sequence of UniProt P18440 (P18440 whole entry, looked up): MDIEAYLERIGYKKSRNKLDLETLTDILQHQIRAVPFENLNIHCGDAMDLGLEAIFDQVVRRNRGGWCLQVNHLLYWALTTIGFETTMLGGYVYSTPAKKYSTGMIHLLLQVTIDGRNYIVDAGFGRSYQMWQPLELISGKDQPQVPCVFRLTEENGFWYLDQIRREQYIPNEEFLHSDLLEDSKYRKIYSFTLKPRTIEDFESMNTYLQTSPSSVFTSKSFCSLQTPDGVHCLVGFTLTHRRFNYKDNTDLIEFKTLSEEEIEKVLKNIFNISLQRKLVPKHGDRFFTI
active: [6] 0.528
inactive: erlotinib 0.001 | [1] -0.011 | [2] -0.007 | [3] -0.136 | [4] -0.015 | [5] -0.011 | [7] -0.021 | [8] 0.035 | IRAK-1-4 Inhibitor I -0.013

NEXN (UniProt Q0ZGT2)
Sequence of UniProt Q0ZGT2 (Q0ZGT2 whole entry, looked up): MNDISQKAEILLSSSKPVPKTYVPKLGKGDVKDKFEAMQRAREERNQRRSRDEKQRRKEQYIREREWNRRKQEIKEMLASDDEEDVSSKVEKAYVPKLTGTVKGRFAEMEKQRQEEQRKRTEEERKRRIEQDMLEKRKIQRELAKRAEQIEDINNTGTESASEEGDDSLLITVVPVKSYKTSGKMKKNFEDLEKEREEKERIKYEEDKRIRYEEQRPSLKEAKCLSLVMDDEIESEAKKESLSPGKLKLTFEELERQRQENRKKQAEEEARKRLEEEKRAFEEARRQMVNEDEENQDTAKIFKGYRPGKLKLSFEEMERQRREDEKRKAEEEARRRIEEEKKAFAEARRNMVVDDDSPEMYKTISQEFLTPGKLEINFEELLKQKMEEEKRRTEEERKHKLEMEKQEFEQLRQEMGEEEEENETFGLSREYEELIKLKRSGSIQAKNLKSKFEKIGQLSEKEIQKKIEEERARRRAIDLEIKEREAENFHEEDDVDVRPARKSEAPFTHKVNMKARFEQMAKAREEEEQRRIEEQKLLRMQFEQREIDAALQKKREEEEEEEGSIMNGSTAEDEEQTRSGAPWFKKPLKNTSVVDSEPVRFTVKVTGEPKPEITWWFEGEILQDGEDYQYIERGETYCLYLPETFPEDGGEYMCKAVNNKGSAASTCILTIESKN
inactive: erlotinib 0.091 | [1] -0.011 | [2] -0.019 | [3] -0.067 | [4] -0.154 | [5] -0.144 | [6] -0.049 | [7] -0.255 | [8] 0.28 | IRAK-1-4 Inhibitor I -0.133

OARD1 (UniProt Q9Y530)
Sequence of UniProt Q9Y530 (Q9Y530 whole entry, looked up): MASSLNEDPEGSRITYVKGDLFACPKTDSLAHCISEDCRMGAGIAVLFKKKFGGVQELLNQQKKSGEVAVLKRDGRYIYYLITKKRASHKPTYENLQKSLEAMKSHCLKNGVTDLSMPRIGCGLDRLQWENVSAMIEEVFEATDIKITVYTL
inactive: erlotinib 0.002 | [1] -0.1 | [2] 0.008 | [3] 0.028 | [4] -0.019 | [5] -0.015 | [6] -0.031 | [7] -0.036 | [8] 0.041 | IRAK-1-4 Inhibitor I -0.01

NFKBIB (UniProt Q15653)
Sequence of UniProt Q15653 (Q15653 whole entry, looked up): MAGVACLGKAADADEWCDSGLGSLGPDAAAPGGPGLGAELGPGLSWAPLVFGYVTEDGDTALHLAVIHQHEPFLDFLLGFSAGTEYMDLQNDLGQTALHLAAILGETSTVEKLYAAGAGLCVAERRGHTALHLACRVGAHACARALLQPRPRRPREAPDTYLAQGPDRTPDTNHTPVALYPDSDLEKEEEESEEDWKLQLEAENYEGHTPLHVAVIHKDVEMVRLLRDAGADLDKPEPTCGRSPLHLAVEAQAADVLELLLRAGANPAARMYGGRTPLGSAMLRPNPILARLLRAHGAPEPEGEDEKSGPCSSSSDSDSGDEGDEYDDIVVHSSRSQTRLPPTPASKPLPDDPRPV
inactive: erlotinib 0.113 | [1] -0.135 | [2] 0 | [3] 0.03 | [4] 0.025 | [5] -0.026 | [6] 0.06 | [7] 0.016 | [8] -0.008 | IRAK-1-4 Inhibitor I 0.052

OSBP (UniProt P22059)
inactive: erlotinib -0.023 | [1] -0.056 | [2] 0.037 | [3] -0.006 | [4] 0.017 | [5] -0.031 | [6] -0.031 | [7] -0.016 | [8] 0.016 | IRAK-1-4 Inhibitor I -0.112

NCKAP1L (UniProt P55160)
inactive: erlotinib 0.005 | [1] -0.06 | [2] -0.006 | [3] 0.196 | [4] 0.055 | [5] -0.032 | [6] -0.156 | [7] 0.06 | [8] 0.084 | IRAK-1-4 Inhibitor I 0.06

NTPCR (UniProt Q9BSD7)
Sequence of UniProt Q9BSD7 (Q9BSD7 whole entry, looked up): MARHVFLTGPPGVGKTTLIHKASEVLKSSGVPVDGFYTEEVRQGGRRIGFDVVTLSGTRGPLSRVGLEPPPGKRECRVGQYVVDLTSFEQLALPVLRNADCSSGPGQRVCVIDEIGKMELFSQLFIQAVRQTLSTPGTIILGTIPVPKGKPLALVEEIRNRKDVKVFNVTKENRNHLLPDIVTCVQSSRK
inactive: erlotinib 0.015 | [1] -0.263 | [2] -0.007 | [3] 0.065 | [4] 0.031 | [5] 0.018 | [6] -0.045 | [7] 0.025 | [8] 0.046 | IRAK-1-4 Inhibitor I -0.011

NSL1 (UniProt Q96IY1)
inactive: erlotinib 0.01 | [1] -0.004 | [2] 0.015 | [3] -0.001 | [4] -0.002 | [5] 0.01 | [6] 0.077 | [7] 0.001 | [8] -0.015 | IRAK-1-4 Inhibitor I 0.026

NUDT5 (UniProt Q9UKK9)
inactive: erlotinib -0.013 | [1] -0.051 | [2] 0.046 | [3] 0.027 | [4] -0.001 | [5] -0.002 | [6] -0.023 | [7] -0.026 | [8] 0.014 | IRAK-1-4 Inhibitor I 0.005

NUMB (UniProt P49757)
inactive: erlotinib -0.029 | [1] 0.01 | [2] 0.044 | [3] -0.052 | [4] -0.009 | [5] -0.009 | [6] -0.029 | [7] -0.107 | [8] -0.043 | IRAK-1-4 Inhibitor I 0.022

NFKBIE (UniProt O00221)
inactive: erlotinib 0.014 | [1] -0.009 | [2] -0.117 | [3] 0.059 | [4] -0.022 | [5] 0.059 | [6] -0.026 | [7] -0.078 | [8] 0.081 | IRAK-1-4 Inhibitor I 0.119

NQO1 (UniProt P15559)
Sequence of UniProt P15559 (P15559 whole entry, looked up): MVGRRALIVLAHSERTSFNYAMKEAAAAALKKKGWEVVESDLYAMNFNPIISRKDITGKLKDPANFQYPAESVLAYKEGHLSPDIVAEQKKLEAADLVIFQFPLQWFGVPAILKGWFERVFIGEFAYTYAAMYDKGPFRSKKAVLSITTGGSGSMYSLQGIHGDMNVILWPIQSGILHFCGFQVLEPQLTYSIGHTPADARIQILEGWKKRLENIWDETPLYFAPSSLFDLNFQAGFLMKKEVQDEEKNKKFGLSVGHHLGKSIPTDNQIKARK
inactive: erlotinib -0.033 | [1] 0.081 | [2] 0.055 | [3] -0.08 | [4] -0.02 | [5] -0.022 | [6] -0.192 | [7] 0.005 | [8] 0.006 | IRAK-1-4 Inhibitor I -0.017

NUP133 (UniProt Q8WUM0)
inactive: erlotinib 0.01 | [1] -0.016 | [2] 0.006 | [3] 0.019 | [4] -0.018 | [5] 0.017 | [6] -0.023 | [7] -0.04 | [8] 0.015 | IRAK-1-4 Inhibitor I 0.026

MTFP1 (UniProt Q9UDX5)
inactive: erlotinib -0.006 | [1] 0.092 | [2] 0.035 | [3] 0.041 | [4] -0.043 | [5] -0.003 | [6] 0.081 | [7] -0.044 | [8] 0.044 | IRAK-1-4 Inhibitor I -0.058

NBN (UniProt O60934)
inactive: erlotinib -0.026 | [1] 0.068 | [2] 0.051 | [3] -0.004 | [4] -0.024 | [5] 0.013 | [6] -0.044 | [7] -0.005 | [8] 0.013 | IRAK-1-4 Inhibitor I 0.007

NUMBL (UniProt Q9Y6R0)
inactive: erlotinib 0.031 | [1] 0.028 | [2] 0.175 | [3] -0.244 | [4] -0.025 | [5] -0.007 | [6] -0.038 | [7] -0.095 | [8] -0.045 | IRAK-1-4 Inhibitor I -0.084

NMT1 (UniProt P30419)
inactive: erlotinib -0.027 | [1] -0.147 | [2] 0.15 | [3] 0.019 | [4] -0.021 | [5] -0.024 | [6] 0.062 | [7] -0.012 | [8] -0.165 | IRAK-1-4 Inhibitor I -0.027

NNMT (UniProt P40261)
Sequence of UniProt P40261 (P40261 whole entry, looked up): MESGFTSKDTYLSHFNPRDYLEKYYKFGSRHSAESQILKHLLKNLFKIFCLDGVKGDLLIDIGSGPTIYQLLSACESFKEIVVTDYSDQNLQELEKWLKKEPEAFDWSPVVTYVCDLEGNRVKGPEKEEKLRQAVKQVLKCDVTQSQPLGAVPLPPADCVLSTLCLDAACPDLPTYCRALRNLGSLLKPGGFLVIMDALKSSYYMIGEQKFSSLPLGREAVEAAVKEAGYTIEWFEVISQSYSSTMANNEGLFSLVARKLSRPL
inactive: erlotinib -0.015 | [1] 0.003 | [2] 0.045 | [3] -0.001 | [4] -0.003 | [5] 0.032 | [6] -0.019 | [7] -0.002 | [8] -0.006 | IRAK-1-4 Inhibitor I -0.024

NEBL (UniProt O76041)
Sequence of UniProt O76041 (O76041 whole entry, looked up): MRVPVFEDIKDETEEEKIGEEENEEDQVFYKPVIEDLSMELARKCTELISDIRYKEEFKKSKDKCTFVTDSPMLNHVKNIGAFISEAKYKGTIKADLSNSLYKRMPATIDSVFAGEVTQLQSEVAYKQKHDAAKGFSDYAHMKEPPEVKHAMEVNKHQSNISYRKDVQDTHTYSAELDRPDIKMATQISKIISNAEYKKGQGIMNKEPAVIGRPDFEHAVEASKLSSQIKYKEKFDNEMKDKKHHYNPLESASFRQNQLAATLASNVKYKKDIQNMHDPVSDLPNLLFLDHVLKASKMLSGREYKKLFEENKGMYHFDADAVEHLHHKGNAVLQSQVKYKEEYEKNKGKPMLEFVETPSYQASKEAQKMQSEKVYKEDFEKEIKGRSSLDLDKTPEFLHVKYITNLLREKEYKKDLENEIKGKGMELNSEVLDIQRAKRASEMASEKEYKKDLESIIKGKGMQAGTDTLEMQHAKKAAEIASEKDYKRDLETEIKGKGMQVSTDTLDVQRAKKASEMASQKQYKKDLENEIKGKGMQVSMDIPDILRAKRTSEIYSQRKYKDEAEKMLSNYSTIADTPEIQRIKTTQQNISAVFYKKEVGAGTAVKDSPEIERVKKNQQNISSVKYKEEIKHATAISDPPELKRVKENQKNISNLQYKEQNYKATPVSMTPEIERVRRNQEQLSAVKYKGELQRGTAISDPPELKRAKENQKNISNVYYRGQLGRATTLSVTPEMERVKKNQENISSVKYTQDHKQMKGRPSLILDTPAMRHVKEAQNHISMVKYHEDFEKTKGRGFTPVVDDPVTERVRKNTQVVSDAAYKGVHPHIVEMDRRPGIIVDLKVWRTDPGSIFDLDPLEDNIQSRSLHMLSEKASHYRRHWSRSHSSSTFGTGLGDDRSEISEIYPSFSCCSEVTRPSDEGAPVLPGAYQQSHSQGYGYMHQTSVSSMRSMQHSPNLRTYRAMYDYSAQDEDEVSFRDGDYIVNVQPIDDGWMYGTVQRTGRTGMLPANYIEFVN
inactive: erlotinib -0.014 | [1] -0.028 | [2] 0.05 | [3] 0.015 | [4] -0.048 | [5] 0.001 | [6] -0.082 | [7] -0.087 | [8] 0.013 | IRAK-1-4 Inhibitor I 0.054

NOA1 (UniProt Q8NC60)
Sequence of UniProt Q8NC60 (Q8NC60 whole entry, looked up): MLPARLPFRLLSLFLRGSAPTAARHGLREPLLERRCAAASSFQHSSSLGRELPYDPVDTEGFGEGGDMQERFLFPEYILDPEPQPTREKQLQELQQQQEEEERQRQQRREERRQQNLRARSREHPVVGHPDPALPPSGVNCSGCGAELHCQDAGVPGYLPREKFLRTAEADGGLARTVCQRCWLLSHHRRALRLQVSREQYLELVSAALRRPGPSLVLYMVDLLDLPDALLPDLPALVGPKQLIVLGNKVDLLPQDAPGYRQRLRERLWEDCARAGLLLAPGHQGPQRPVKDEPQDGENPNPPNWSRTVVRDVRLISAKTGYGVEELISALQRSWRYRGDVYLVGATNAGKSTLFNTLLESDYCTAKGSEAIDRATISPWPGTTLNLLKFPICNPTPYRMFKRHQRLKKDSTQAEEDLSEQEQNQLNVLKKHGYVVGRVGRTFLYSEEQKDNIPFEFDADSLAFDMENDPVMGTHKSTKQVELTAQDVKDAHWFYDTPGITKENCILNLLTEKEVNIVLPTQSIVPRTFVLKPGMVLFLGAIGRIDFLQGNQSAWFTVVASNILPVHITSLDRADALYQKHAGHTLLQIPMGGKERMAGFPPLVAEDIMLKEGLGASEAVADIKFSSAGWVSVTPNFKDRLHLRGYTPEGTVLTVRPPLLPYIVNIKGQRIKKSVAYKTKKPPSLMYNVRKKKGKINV
inactive: erlotinib 0.001 | [1] 0.003 | [2] -0.007 | [3] -0.051 | [4] -0.024 | [5] 0.033 | [6] -0.088 | [7] 0.07 | [8] -0.046 | IRAK-1-4 Inhibitor I -0.032

MYCBP2 (UniProt O75592)
inactive: erlotinib 0.01 | [1] 0 | [2] 0.031 | [3] 0.008 | [4] -0.008 | [5] 0.031 | [6] -0.023 | [7] 0.004 | [8] 0.03 | IRAK-1-4 Inhibitor I 0.022

NCAPD3 (UniProt P42695)
inactive: erlotinib 0.023 | [1] 0.021 | [2] -0.012 | [3] 0.006 | [4] -0.003 | [5] 0.012 | [6] -0.043 | [7] -0.004 | [8] 0.042 | IRAK-1-4 Inhibitor I 0.03

NIPBL (UniProt Q6KC79)
inactive: erlotinib -0.025 | [1] 0.044 | [2] -0.003 | [3] 0.009 | [4] 0.005 | [5] -0.013 | [6] 0.003 | [7] -0.014 | [8] 0.007 | IRAK-1-4 Inhibitor I -0.043

MT-ND1 (UniProt P03886)
inactive: erlotinib -0.061 | [1] -0.227 | [2] -0.14 | [3] 0.055 | [4] -0.036 | [5] -0.005 | [6] 0.061 | [7] -0.038 | [8] 0.02 | IRAK-1-4 Inhibitor I 0.004
